These entries were drawn from the full list. The true hit rate is not given.
B1: il2ra_site1_1z92_sap_15_mot_e1ae4cb039f7b6770b9307eb87230ce5_0001_000000230_0001_37_51_H_._22eb9e4dad251339c268dc73c902281b_0001_0001_0000100004_0000001_0_0001_ … (protein)
chain: SSSSSSERDARIVVELAVRAAGLSEEQQEELERLAKELLEEGYSFEEIARILDKLALELGSSSSS
B2: il2ra_site2_2erj_sap_13_mot_HHH_b2_06689_af2_000000039_0001_18_34_H_._HHH_b1_05500_af2_0001_0000100002_0000001_0_0001 (protein)
chain: SSSSSEELHRLYELAVELLRAVAEGDEELVREILEEVEELAERADSENVKELIENLHRLFNSSSS
B3: il2ra_site1_2b5i_normal_mot_HHH_b1_02271_000000068_0001_1_16_H_._HHH_b2_05772_0001_0000400026_0000001_0_af2pred_dldesign_0_af2pred (protein)
chain: SSSSSPELKRLVEEALRRAEAAKAAGRVREALEILNAAHKKADEADDEELSDELEAKAKELSSSS
B4: il2ra_site1_1z92_sap_10_mot_d8cfa582855fb05d91e09f57594ab115_0001_1_000000067_0001_37_51_H_._HEEHE_2450_0001_0000100007_0000001_0_0001 (protein)
chain: SSSSSEAERAFELIREIDEVIREGDEEEAKRLLEELRRLAEERNSPTMKRLLELLEEALEGSSSS
B5: il2ra_site2_2erj_normal_mot_6bd1339e93f6fdda22195c76da45ec5d_0001_000000136_0001_37_51_H_._ems_3hC_696_0001_0000700021_0000001_0_af2pred_0001_af2pred (protein)
chain: LEEDILRAFRIAVELLEKFRDDPEIERLVLEASLELTEAIEENDEEKIERVIEKIEEIKEEADSS
B6: il2ra_site2_3nfp_sap_19_mot_HHH_b1_03376_000000004_0001_41_55_H_._88162e6262ef81793ed720f4f561f318_0001_0001_0000800035_0000001_0_0001_af2pred_0001_1_af2pred_sw … (protein)
chain: SSDEEQEESEELKELIREALEKNDDEKLRKLIKEAASFALQLNDEELLEFASEARALLAKLRLSS
B7: il2ra_site1_1z92_normal_mot_922575b2e9738a49cb663a995786872c_0001_af2_000000234_0001_18_32_H_._09c2afe89fb4cbada1505b3a46965288_0001_af2_0001_0000100006_0000001 … (protein)
chain: GPEQELEELEEELGDPREAIRLLLEELEEESGDPELARQFLKIEIKRLFNVPPEEAERLLREAEK
B8: il2ra_site1_3nfp_normal_mot_HHH_b1_04931_000000291_0001_38_56_H_._5fa2c1a30f04debedfe40931e4d0b367_0001_af2_0001_0000700055_0000001_0 (protein)
chain: DVRFLLEAARFAGDELVVEVAEKLEELREEDPDDQEVKELVQKLLQLLAKDPEEAKKLAEELKRR
B9: il2ra_site1_3nfp_normal_mot_ems_3hC_3_0002_000000237_0001_23_41_H_._971380201c9414114138cf1fdc40c0f4_0001_1_0001_0000300014_0000001_0_af2pred_0001_af2pred (protein)
chain: SLAEELVEEIEEKGLPPEEIEKLIREILKRIGDPEEAREFFEELMRLAAKNRNEELLEAIKLVLR
B10: il2ra_site1_3nfp_sap_10_mot_HHH_b2_00770_af2_000000063_0001_1_19_H_._HHH_b2_07788_0001_0000400012_0000001_0_0001 (protein)
chain: NEEARRLAEAIARGDPRVEELIEELVEELKRKGDPDLRHALKALARMARSFGNPELAEELERLLK
B11: il2ra_site1_1z92_normal_mot_HHH_b1_07828_af2_000000107_0001_18_34_H_._HHH_b1_02447_af2_0001_0000300012_0000001_0 (protein)
chain: SSSSDLEEAIEILLQAIRRAIEAGNEKAAERFIEFAKEQIEDSGDPELERILRELEELLRSSSSS
B12: il2ra_site1_2b5i_normal_mot_HHH_b1_02271_000000068_0001_1_16_H_._HHH_b1_08003_0001_0000900024_0000001_0_af2pred_dldesign_0_af2pred (protein)
chain: SSSSSDKKAEVERLIEEAERLYKAGKRREALEKLNEAKKLADAADDEELEDKIEELAKKISSSSS
B13: il2ra_site1_3nfp_sap_13_mot_0eddeacbb14b769e73e254714f31e2f9_0001_af2_000000052_0001_37_51_H_._3685a7fc0315cffcf770f862f50b42b9_0001_1_0001_0000400028_0000001_0 … (protein)
chain: SDLEEEVRELIELIKEFAEERNSPVAKLYAELLEEAARRAEERNDERSLRYVLRSARLALRSGSS
B14: il2ra_site1_1z92_sap_18_mot_HHH_b1_00368_000000203_0001_23_39_H_._d7cfadeb27be910639eb6e95e3396c32_0001_af2_0001_0000300014_0000001_0_0001 (protein)
chain: SSSSDEELEERVKQFAEELVKELGLDEHAREALEKDAEAAVRLGFSERSIKLALERAARRASSSS
B15: il2ra_site1_3nfp_sap_17_mot_HHH_b1_07644_af2_000000110_0001_40_57_H_._HEEHE_2706_0001_0000400054_0000001_0_0001_af2pred_0001_af2pred_1_swapped (protein)
chain: SSSSDALEFVEELAEKAFENNDKFQLRALYKLLREALEKTGNPEAEEVLEKVEELLRELQSSSSS
B16: il2ra_site2_2erj_sap_25_mot_ca9fcc9ace360711d783d1260e4fbff1_0001_1_af2_000000007_0001_15_32_H_._7f39e2d7389de0c2f60e905c27398b6a_0001_1_af2_0001_0000400011_000 … (protein)
chain: SSSSSYEERVEELLEEAEEAYREGDLHAVYRLAVEALHVASELGDQELIRLVAEFVEKISDSSSS
B17: il2ra_site1_2b5i_sap_16_mot_HHH_b1_01419_af2_000000080_0001_42_53_H_._HHH_b1_05266_af2_0001_0000100001_0000001_1_0001_af2pred_dldesign_0_af2pred (protein)
chain: SSSSSNQDEVYRLYKEALRLYKEGKREEAKKVLEEALKLAEKNKDEVAVKELKELLKRLESSSSS
B18: il2ra_site1_1z92_normal_mot_9b3351f2f66fbcc824ad33b4da01f8ef_0001_af2_000000012_0001_16_32_H_._HHH_b1_08171_0001_0000100006_0000001_0 (protein)
chain: SSSSSEEVLKKDLRFAVEARNPSSFRRLAELARRDLKEAGDEEALREFEEFVEELEQELGSSSSS

Biological target: il2ra, P01589
Sequence (P01589 whole entry): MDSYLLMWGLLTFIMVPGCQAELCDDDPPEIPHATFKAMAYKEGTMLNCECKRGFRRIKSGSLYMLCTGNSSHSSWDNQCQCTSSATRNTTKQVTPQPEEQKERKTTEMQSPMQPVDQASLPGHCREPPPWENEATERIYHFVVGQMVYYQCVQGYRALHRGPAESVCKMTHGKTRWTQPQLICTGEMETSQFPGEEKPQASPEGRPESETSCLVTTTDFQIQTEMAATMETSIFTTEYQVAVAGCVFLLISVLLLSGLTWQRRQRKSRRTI
Assay: yeast display titration

Apparent Kd, inactive:
B1 no binding seen
B2 no binding seen
B3 no binding seen
B4 no binding seen
B5 no binding seen
B6 no binding seen
B7 no binding seen
B8 no binding seen
B9 no binding seen
B10 no binding seen
B11 no binding seen
B12 no binding seen
B13 no binding seen
B14 no binding seen
B15 no binding seen
B16 no binding seen
B17 no binding seen
B18 > 1.5 µM
